D2 ag-1 – D2 dopamine receptor (human) agonism; P14416; HEK293 T-REx D2 cells, calcium flux agonist mode; activation, % at 2 µM; hit rate 0.53% among 340,000;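 active = activation over 3 SD above normal in the single-dose calcium agonist read, cut at about 30% in these data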; also: 0% is about no effect
Target sequence (P14416 whole entry, looked up): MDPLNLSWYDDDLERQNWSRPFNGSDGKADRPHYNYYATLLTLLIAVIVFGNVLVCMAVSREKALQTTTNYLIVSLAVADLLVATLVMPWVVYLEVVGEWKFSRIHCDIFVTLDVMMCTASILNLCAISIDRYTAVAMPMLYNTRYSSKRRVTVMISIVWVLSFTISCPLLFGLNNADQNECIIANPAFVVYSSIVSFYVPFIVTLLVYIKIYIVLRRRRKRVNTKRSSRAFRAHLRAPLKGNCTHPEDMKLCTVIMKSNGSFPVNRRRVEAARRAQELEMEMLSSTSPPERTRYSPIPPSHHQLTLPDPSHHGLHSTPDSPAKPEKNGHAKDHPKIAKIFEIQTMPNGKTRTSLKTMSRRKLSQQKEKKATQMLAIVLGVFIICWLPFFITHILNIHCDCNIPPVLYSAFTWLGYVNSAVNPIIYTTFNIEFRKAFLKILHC
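Tetracycline-induced HEK293 T-REx cells with force-coupled D2 receptor, plated overnight at 30 C, loaded with no-wash calcium dye. After a 10 s baseline, compound was pin-added and calcium flux read kinetically for 180 s; calcium rises flagged agonists.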
D2 antag – antagonizes the human D2 dopamine receptor; P14416; HEK293 TREx D2 cells, calcium flux, dopamine EC80; inhibition, % at 10 µM; hit rate 2% among 340,000; AID 485344; in the data active = inhibition above about 30%; inactive = below that, where a call was filed; also: 0% is about no effect
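Tetracycline-induced HEK293 TREx cells expressing D2 receptor forced-coupled to calcium signalling, loaded with no-wash calcium dye. Compounds added and calcium flux read 180 s, then dopamine added at EC80 and read a further 180 s.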
D2 ag-2 – activates the human D2 dopamine receptor. DiscoveRx PathHunter D2 beta-arrestin, luminescence, 90 min; 100% = 57 uM dopamine signal. activation, % (concentration not given with the values). hit rate 0.084% among 360,000; in the data active = activation above about 40%
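Agonist mode: compounds alone added to overnight-plated D2 PathHunter cells for 90 min at 37 C, with 57 uM final dopamine (EC100) defining full response. Beta-arrestin recruitment detected by chemiluminescent reagent, read after 1 h at ambient temperature.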
D2 PAM-1 – positive allosteric modulators of human D2 dopamine receptor | HEK293 T-REx D2, calcium flux, EC20 dopamine potentiation | AID 485347 | hit rate 0.34% among 340,000 | potentiation, % at 10 µM;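 active = potentiation over 3 SD above the plate norm, cut at about 30% in these data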; also: 0% is about no effect
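Using a no-wash calcium dye in inducible, force-coupled HEK293 Trex cells expressing D2, we tracked fluorescence each second for 180 s after compound, then for 180 s after EC20 dopamine to detect augmented signalling.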
D2 PAM-2 – positive allosteric modulators of human D2 dopamine receptor; P14416; DiscoveRx D2 beta-arrestin cells, luminescence, 90 min; 100% = 57 uM dopamine signal; potentiation, % (concentration not given with the values); hit rate 0.23% among 360,000; AID 624464; in the data active = potentiation above about 50%
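PathHunter beta-arrestin assay in DiscoveRx D2 cells. Compounds were added with an EC20 of dopamine (50 nM final) for 90 min at 37 deg C. Luminescence was read 1 h after detection reagent, with 57 uM dopamine as the EC100 control.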
Numbers without * were called inactive; ? = inconclusive; . = no result given. In the library only some 2.4% were active in any assay of this set; here they are far more common.

SMILES	D2 ag-1	D2 antag	D2 ag-2	D2 PAM-1	D2 PAM-2
CC(C)OP(=O)(OC(C)C)C(O)c1ccc(Br)cc1 (stereo unspecified)	-1	0	12	-4	104*
COc1ccc(F)cc1C(=O)C1CCCN(Cc2ccc(O)cc2)C1 (stereo unspecified)	0	72*	-3	-22	-14
CCCCCCN1CCN(c2ccccc2Cl)CC1	4	76*	2	-28	-11
Cc1ccc(-n2c(O)c(C=N)c(=O)n(-c3ccc(C)cc3)c2=O)cc1	1	-4	1	-1	-8
O=[N+]([O-])c1ccc(NCc2ccccc2)c2nonc12	135*	44*	5	-21	4
COc1ccccc1N1CCN(Cc2ccccc2F)CC1	6	81*	-1	-27	5
O=C(c1ccc(CS(=O)(=O)c2ccccc2)o1)N1CCC2(CC1)OCCO2	-1	-11	-1	4	-5
O=C1NCN(c2ccccc2)C12CCN(C(c1ccccc1OC(F)(F)F)c1nnnn1C1CCCC1)CC2 (stereo unspecified)	.	.	-3	.	-9
O=S1(=O)N(Cc2ccccc2)CCCN1Cc1cccc(Cl)c1	1	.	.	-6	.
CC(C)(C)c1ccc(OCC(=O)Nc2ccc(Cl)cc2C(=O)c2ccccc2)cc1	0	.	.	2	.
COC(=O)C(O)(c1ccc(NC(=S)NC(=O)c2ccc(Cl)cc2Cl)c(C)c1)C(F)(F)F (stereo unspecified)	20	5	-14	-8	-6
Cn1c(O)c(C=Nc2ccc(F)cc2)c(=O)[nH]c1=O	-1	35*	0	-7	4
Cc1cccc(C2CC(=O)Oc3c2c(=O)oc2ccccc32)c1 (stereo unspecified)	.	.	.	0	.
CCCCC1(CCCC)C(=O)NC(=Nc2cccc(C)c2)NC1=O	0	-17	-3	14	-14
COC(=O)c1ccc(NC(=O)c2cccn(Cc3ccccc3C)c2=O)cc1	1	.	.	-6	.
OC(CNCCc1c[nH]c2ccccc12)C(F)(F)F (stereo unspecified)	0	12	5	-4	3
CSCCC(c1nnnn1-c1c(C)cccc1C)N1CCC2(CC1)C(=O)NCN2c1ccccc1 (stereo unspecified)	.	.	-3	.	-15
O=C1c2ccccc2C(=O)N1Cc1nc2ccccc2c(=O)n1-c1ccccn1	1	31*	2	5	2
Clc1ccccc1CNCCc1c[nH]c2ccccc12	.	.	0	.	-33
CCN(CC)c1ccc(/C=N/c2sc3c(c2C#N)C2CCN3CC2)c(O)c1	34*	17	-8	9	-35
COc1ccc(N2C(=O)NC(=O)/C(=C/c3ccc(N4CCOCC4)cc3)C2=O)cc1	0	14	.	8	.
COc1ccc2c(c1)CC1(CN2C)C(=O)NC(=O)N(CCc2ccccc2)C1=O (stereo unspecified)	0	-32	2	7	12
c1ccc(CNCCc2c[nH]c3ccccc23)cc1	9	61*	5	-31	-4
CC1(C)Cc2c(sc3c2C(=O)NC(c2cccnc2)N3)CO1 (stereo unspecified)	1	69*	-3	.	-4
Cc1ccc(OCC(=O)Nc2ccc(Cl)cc2C(=O)c2ccccc2)c(Br)c1	0	.	.	-2	.
SMILES	D2 ag-1	D2 antag	D2 ag-2	D2 PAM-1	D2 PAM-2
O=c1c2ccccc2nc(/C=C\c2cccc(Br)c2)n1-c1ccc(O)cc1	1	.	.	6	.
Oc1cc2c(cc1CN1CCN(c3ccc(F)cc3)CC1)OCO2	1	58*	-1	-21	-23
CCN1CCN(Cc2cc(Br)ccc2O)CC1	1	64*	0	-21	-40
Cc1ccc(Cn2cccc(C(=O)Nc3ccc4c(c3)OCCO4)c2=O)cc1	-1	.	.	-1	.
CCc1ccc(OCC(=O)N2CCN(CCc3ccccn3)CC2)cc1	1	.	.	-23	.
COc1ccc(CCN)cc1O	.	.	4	.	-17
COc1ccc(F)cc1C(=O)C1CCCN(Cc2cnc(C)s2)C1 (stereo unspecified)	1	17	-2	-18	-5
Oc1cc2c(cc1O)[C@H]1c3ccccc3CN[C@@H]1CC2	84*	92*	.	-25	.
CCC(C)N1C(=O)NC(=O)C2(Cc3c(ccc4ccccc34)N(C)C2)C1=O (stereo unspecified)	-1	-27	8	10	77*
CCCC(CCC)C(=O)OC[N+](C)(C)CCOC(=O)C(O)(c1ccccc1)C1CCCC1 (stereo unspecified)	-1	39*	-5	-4	-11
CCOC(=O)c1c(C)n(Cc2ccco2)c2c1cc(O)c1ccccc12	1	-9	?	-6	72*
Fc1cccc(CNCCc2c[nH]c3ccccc23)c1	13	3	-1	-17	-59
O=C1NCN(c2ccccc2)C12CCN(C(c1cccc3ccccc13)c1nnnn1C1CCCCC1)CC2 (stereo unspecified)	.	.	-3	.	-13
O=[N+]([O-])c1cccc(CN2CC=C(c3ccc(F)cc3)CC2)c1	-2	73*	-4	-21	-4
CN1CCN(c2nc(N)c(Br)c(Cl)n2)CC1	1	69*	-3	-17	-54
COC(=O)C1=CCCN(C)C1	31*	-7	1	-12	2
CSc1ccccc1C(=O)C1CCCN(Cc2ccn[nH]2)C1 (stereo unspecified)	22	48*	-1	-20	-3
CCOc1ccc(CN2CCCC(C(=O)c3ccccc3OC)C2)cc1 (stereo unspecified)	0	72*	7	-24	-21
COc1ccc(Br)cc1C1SCC(=O)Nc2c1c(C)nn2-c1ccccc1C (stereo unspecified)	.	.	.	-5	.
O=C(c1ccc2c(=O)n(Cc3ccc4c(c3)OCO4)c(=S)[nH]c2c1)N1CCC2(CC1)OCCO2	0	44*	-1	6	-10
O=C1NCN(c2ccccc2)C12CCN(C(c1ccnc3ccccc13)c1nnnn1-c1ccc3c(c1)OCCO3)CC2 (stereo unspecified)	.	.	?	.	21
CCN(CC)C(=O)c1ccc(NC(=O)CCn2nc(-c3ccc(C)cc3)c3ccccc3c2=O)cc1	.	.	.	16	.
CC1CCN(CC#CCOc2ccc(Cl)cc2)CC1	1	86*	-2	-24	-2
CC(C)c1ccc(OCC(=O)N2CCN(CCc3ccncc3)CC2)cc1	1	.	.	4	.
CSc1ccc(CN2CCN(c3ccccc3C)CC2)cc1	0	71*	3	-32	-15
OC(CN1CCC(c2c[nH]c3ccccc23)CC1)C(F)(F)F (stereo unspecified)	0	77*	-5	-15	-10
CCC1(C)OC(c2ccccc2)=C/C(=C/C=C2C(=O)NC(=O)NC2=O)O1 (stereo unspecified)	15	43*	0	-9	-15
CC(=O)c1ccc(OC(NC(=O)c2ccco2)C(Cl)(Cl)Cl)cc1 (stereo unspecified)	-1	6	-1	32*	-1
CCOC(=O)CC1=C(C(=O)OCC)C2(C(=O)Nc3ccccc32)C(C#N)=C(N)O1 (stereo unspecified)	0	10	12	-6	75*
C[N+](C)(C)CCOC(=O)CBr	0	-10	-6	7	-5
